PubChem BioAssay AID1814 (Broad Institute, 2009)
About 22,000 (7.3%) of roughly 300,000 compounds were called active. Inconclusive results (about 2%) are left out. No stated cut-off is given here; in the data, active means activity score below about -60%; inconclusive means mostly about -28% to -61%; inactive means positive scores. The entries come from a sample that favours actives as a whole.

Assay: Activators via SNCA 5'UTR binding, MLPCN (AID 1814)
Details: alpha-synuclein 5'UTR reporter, activators screen; active compounds read low; tested at 7.5 µM

Activity score, inactive:
CCc1ccc2c(c1)C1(NN=C(c3ccccc3)S1)C(=O)N2 (stereo not given) 71.7%
Cc1cccc2cc3c(N)c(C(=O)N4CCCc5ccccc54)sc3nc12 85.2%
CN(C)CCCN(C(=O)c1ccc(S(=O)(=O)N2CCCCCC2)cc1)c1nc2ccc(Br)cc2s1 75.3%
Cc1c(Cl)c([N+](=O)[O-])nn1Cc1ccc(C(=O)N/N=C\c2cc(Cl)ccc2O)o1 81.2%
COc1cccc(/C=N/Nc2ncc(C(F)(F)F)cc2Cl)c1O 76.7%
CN1c2ccc(C=O)c3c(C=O)ccc(c23)N(C)C1(C)C 67%
CC12CCC(C(=O)N(NC(=O)c3ccccc3O)C1=O)C2(C)C (stereo not given) 67.6%
CCOC(=O)C1=C(CN2CCc3ccccc32)NC(=O)NC1c1ccc(Cl)cc1 (stereo not given) 44.8%
COc1ccc(/C=C/C(=O)Nc2c(C)nn(C)c2C)cc1COc1ccc(Br)cc1 50.9%
Oc1c(Cl)cc(Cl)c(Cl)c1Cc1c(O)c(Cl)cc(Cl)c1Cl 77.3%
CCOC(=O)c1c(C)[nH]c2c1-c1ccccc1C(=O)C2=O 99.5%
CC(=O)Nc1ccc(NC(=O)COc2ccccc2C(=O)Nc2cccc(Cl)c2Cl)cc1 41.1%
Cc1ccc2nc(-c3ccc(Br)cc3)cn2c1 63.2%
COc1ccc(C2=NOC(C(=O)NCc3ccco3)C2)cc1OC (stereo not given) 51.4%

Activity score, active:
Cc1c(C)c2cc3c4c(oc3c(C)c2oc1=O)CCCC4 -61.9%
O=C(/C=C/c1ccc(Cl)cc1)Nc1ccc(Br)cn1 -62.5%
COc1ccc(-n2nc(C(=O)NCC(=O)N3CCN(c4ccccc4OC)CC3)c3ccccc3c2=O)c(OC)c1 -64%
COc1ccc(/C=C/C(=O)Nc2cccnc2)cc1OC -72.4%
CCOc1cc(/C=C2\SC(N3CCCCC3)=NC2=O)ccc1O -75.9%
CCCc1nnc(NC(=O)c2cccs2)s1 -80.1%
CCN(CC)C(=O)CSc1nc2ccccc2o1 -63.8%
S=C(NCCc1ccccc1)NCC1CCCO1 (stereo not given) -78.2%
CCOC(=O)c1cnc2[nH]c3ccccc3n2c1=O -85.9%
Cc1nn(C)c(Oc2ccccc2)c1[N+](=O)[O-] -79.9%
O=C(N/N=C/c1ccc(OCc2ccccc2)cc1)c1ccc(O)cc1 -70.7%
COc1ccc(-c2noc(-c3cccc(OC)c3OC)n2)cc1OC -193%
COc1ccc(CNC(=O)c2ccc3oc(C(C)C)nc3c2)cc1 -118%
O=C(Nc1cc(C(F)(F)F)ccc1Cl)c1cc2nc3c(c(C(F)(F)F)n2n1)CCCC3 -243%
CSc1ccccc1OCc1cc(C(=O)N2C[C@H]3CC[C@H]2C3)no1 -85.5%
Cc1ccc(NC(=S)Nc2ncccc2C)c(C)c1 -199%
CN1C(=O)/C(=C\c2cc(Br)cs2)c2ccccc21 -188%
COc1cc2ccccc2cc1C(=O)Nc1ccncc1 -70.2%
O=C(Nc1ccccc1Cl)Nc1cccc2cccnc12 -162%
Cc1ccc(NC(=O)c2ccc(Oc3ncccn3)cc2)cc1 -124%
Cc1ccc(N2C(=O)S/C(=C/c3cn(C)c4ccccc34)C2=O)cc1 -177%
CCN(CC)C(=O)C(=O)Nc1cccc(Br)c1 -75.5%
O=C(CSc1nc2ccccc2o1)N/N=C/c1ccccc1C(=O)O -97.9%
COc1cc2c(cc1/C=C1/NC(=O)N(c3ccccc3)C1=O)OCO2 -142%
Cc1ccc(N=C2NC(=O)/C(=C/C=C/c3ccco3)S2)cc1C -81.5%
O=C(c1ccc(Cl)cc1)c1cnc(Nc2ccccc2)s1 -159%
O=C(Nc1ccon1)c1sc2ccccc2c1Cl -179%
O=C(NCc1ccccn1)c1cc(-c2ccccc2Cl)on1 -99.8%
COc1ccc(C(=O)Nc2ccc(CN3CCOCC3)cc2)cc1 -86.6%
CC(C)CCC(C)NC(=O)c1ccc2nccnc2c1 (stereo not given) -75.9%
Cc1ccc2c(c1)NCC(C(=O)NC1CCC(C)CC1)O2 (stereo not given) -67.9%
COc1cccc2cc(C(N)=O)/c(=N\NC(=O)c3ccccc3)oc12 -61.9%
CCOc1ccc(NC(=O)c2ccc(NC(=O)COC(=O)c3ccc(NC(=O)CC#N)cc3)cc2)cc1 -88.1%
CCOc1ccc(C(=O)Nc2cc(OC)ccc2OC)cc1 -88.9%
CCOC(OCC)c1ccc(/C=C\c2nccc(N)n2)cc1 -117%
CCn1c(CNc2ccc(OC)cc2)nnc1SCC(=O)c1ccc(OC)cc1 -63.6%
COc1ccc(-n2nnnc2-c2nc3ccccc3s2)cc1 -77.3%
Cc1nc(-c2ccccc2)sc1C1(C)CC(c2cccnc2)=NO1 (stereo not given) -91.2%
Cc1nn2cc(-c3ccc(Cl)cc3)cnc2c1Br -110%
COc1ccc(-c2cn3ccsc3n2)cc1 -105%
CCCC(=O)Nc1ccc2c(c1)nc1n2CCSC1 -94.7%
Oc1ccccc1CNc1ncc(Br)cc1Br -62.4%
Cc1cccc(N=Nc2c(O)[nH]c3ccc(F)cc23)c1 -147%
Brc1ccc2nc(N3CCCC3)sc2c1 -105%
O=C(NCCc1ccccc1)c1ccc2c(c1)N(Cc1ccccc1)CCS2 -105%
Cc1cc(C)c2nc3nc(C)cc(C)c3c(N)c2c1 -190%
Cc1cccc(NC(=O)c2ccc3ccccc3n2)n1 -103%
CC(O)c1ccc(OCCN(C)c2ccccn2)cc1 (stereo not given) -143%
[O-][n+]1onc2c1CCc1[nH]c(-c3ccccc3)nc1-2 -130%
Cn1ccnc1-c1nnn(-c2ccc(F)cc2)n1 -89.8%
CCc1nnc(NC(=O)c2cccs2)s1 -125%
CCN1C(=O)/C(=C2\SC(N3CCCCC3)=NC2=O)c2ccccc21 -151%
O=C(NNC(=S)Nc1ccc(Br)cc1Cl)c1ccco1 -157%
Cc1ccc(C(=O)NNc2ncnc3ccccc23)cc1 -131%
COc1ccc(N2C(=O)c3ccccc3NC2c2ccc(OC)c(CN3CCOCC3)c2)cc1 (stereo not given) -72.6%
COc1ccc(Cc2nnc(NC(=O)c3ccc(OC)cc3OC)s2)cc1 -62.4%
COc1ccc(NC(=O)C2COc3ccccc3O2)cc1 (stereo not given) -133%
CCc1ccc(-c2cc(C(=O)NCc3ccco3)c3ccccc3n2)s1 -123%
O=C(Nc1ccccc1)c1cc2ccccc2[nH]1 -180%
O=C1c2ccccc2NC(c2ccc(-c3cccc(Cl)c3)o2)N1O (stereo not given) -145%
O=C(NC1CCCC1)c1cc(-c2ccccc2)on1 -324%
O=c1c2cc(-c3ccccc3)sc2nc2n1N=C(c1cccs1)CS2 -105%
CN(C(=O)CSc1nnnn1-c1ccccc1)C1CCCCC1 -63.1%
COc1ccccc1-c1nnc(-c2ccc(F)cc2)o1 -122%
COC(=O)CCNc1ccc2c(c1)OCCO2 -62.2%
COc1cccc(NC(=S)NCc2ccccn2)c1 -101%
COc1ccc(C2CC(c3cccs3)=Nc3ccccc3S2)cc1OC (stereo not given) -90.7%
CCCCC(O)(CCCC)C(=O)NN(C(=O)CCl)c1ccccc1 -67.8%
Cc1sc(NC(=O)c2ccc3ncsc3c2)c(C(N)=O)c1C -130%
S=C(NCCC1=CCCCC1)Nc1ccccc1 -122%
CCS(=O)(=O)N1Cc2ccccc2CC1C(=O)Nc1nc2ccc(F)cc2s1 (stereo not given) -83.8%
COc1ccc(C(=O)Nc2ccccc2C(=O)N/N=C/c2ccccc2OC)cc1 -124%
CNC(C)C#Cc1ccc2sc3cc(OC)c(OC)cc3c(=O)c2c1 (stereo not given) -277%
CCCCCCOC(=O)NCC(O)c1ccccc1 (stereo not given) -126%
O=C(c1ccc(F)cc1)n1c(=S)nc2ccccn21 -171%
Cc1ccc(-c2nc(-c3ccncc3)no2)c(C)c1 -108%
CCOC(=O)c1nc(-c2ccc3c(c2)OCO3)[nH]c1C -109%
O=C(c1cnn(-c2ccc(Cl)cc2)c1)c1ccccc1O -238%
COc1ccccc1Cc1nc(-c2ccc(C)cc2)no1 -97.1%
COc1ccc(-c2ccc3nnc(SCC(=O)Nc4ccc(NC(C)=O)cc4)n3n2)cc1 -81.8%
Cc1n[nH]c(C)c1S(=O)(=O)N1CCCC(C(=O)Nc2ccc(Br)cc2)C1 (stereo not given) -116%
Brc1ccc(-c2noc(-c3ccccc3)n2)o1 -80.6%
COC(=O)c1sc(NC(=S)NC(=O)c2ccc(C)cc2)nc1C -102%
Cc1ccc(-n2nc(C)c(/C=N/NC(=O)c3cccs3)c2Cl)cc1 -87.3%
CCc1cc(C(N)=O)c(NC(=O)c2ccc(OC)cc2)s1 -174%
Fc1cc(F)c2nc(Nc3nc4c(F)cccc4s3)sc2c1 -218%
CSCc1ccc(C(=O)Nc2cc(C)cc(C)c2)cc1 -126%
Nc1c(C(=O)NCc2ccccc2)sc2nc3c(cc12)C(=O)CCC3 -63.1%
CCCOc1ccc(-c2nc(N)n[nH]2)cc1 -93.7%
COc1cccc(OCc2cc(C(=O)N3CCN(C(=O)c4ccco4)CC3)no2)c1 -121%
Cc1cc(Cl)nc(NC(=O)Nc2cccc(Cl)c2)n1 -64.7%
